Records with an inconclusive call do not appear. Calls of active or inactive are those of the source. Rule for the calls: active = hit-call score of the fitted dose curve at least 0.9, where 1 is the maximum; inconclusive = response in the unintended direction; inactive = score below 0.9.

sheep Cyclooxygenase-1 (Cox1), PTGS1 (gene 443551), sequence (P05979 whole entry, looked up): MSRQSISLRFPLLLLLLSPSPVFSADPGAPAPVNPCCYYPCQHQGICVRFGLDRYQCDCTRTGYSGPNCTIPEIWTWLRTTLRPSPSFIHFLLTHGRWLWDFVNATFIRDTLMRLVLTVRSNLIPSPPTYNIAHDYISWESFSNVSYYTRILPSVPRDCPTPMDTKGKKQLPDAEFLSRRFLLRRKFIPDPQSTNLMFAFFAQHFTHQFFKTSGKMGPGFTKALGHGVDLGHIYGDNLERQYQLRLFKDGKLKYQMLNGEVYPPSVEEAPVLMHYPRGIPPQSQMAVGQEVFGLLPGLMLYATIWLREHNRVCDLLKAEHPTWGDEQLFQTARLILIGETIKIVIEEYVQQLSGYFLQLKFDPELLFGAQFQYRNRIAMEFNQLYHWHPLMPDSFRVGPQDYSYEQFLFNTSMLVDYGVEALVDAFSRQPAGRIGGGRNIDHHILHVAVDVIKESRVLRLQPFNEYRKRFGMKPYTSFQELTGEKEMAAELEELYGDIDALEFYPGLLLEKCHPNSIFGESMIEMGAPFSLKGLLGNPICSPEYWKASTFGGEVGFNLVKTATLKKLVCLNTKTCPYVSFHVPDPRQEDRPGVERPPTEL
human Adrenergic, Alpha 2A Receptor (Adra2A), ADRA2A (gene 150), sequence (P08913 whole entry, looked up): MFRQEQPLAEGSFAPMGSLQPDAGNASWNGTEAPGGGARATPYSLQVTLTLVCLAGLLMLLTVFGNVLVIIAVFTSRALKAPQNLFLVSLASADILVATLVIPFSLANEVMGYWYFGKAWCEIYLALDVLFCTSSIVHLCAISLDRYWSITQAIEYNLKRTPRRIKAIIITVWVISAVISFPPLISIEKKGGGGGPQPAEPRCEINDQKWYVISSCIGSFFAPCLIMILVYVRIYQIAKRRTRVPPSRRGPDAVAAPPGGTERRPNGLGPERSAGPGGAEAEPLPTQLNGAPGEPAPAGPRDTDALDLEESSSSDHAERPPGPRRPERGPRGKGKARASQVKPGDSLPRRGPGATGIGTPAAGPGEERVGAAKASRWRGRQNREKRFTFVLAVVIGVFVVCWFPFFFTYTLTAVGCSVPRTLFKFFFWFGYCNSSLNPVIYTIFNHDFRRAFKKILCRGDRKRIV
rat Constitutive Nitric Oxide Synthase (CNOS), Nos1 (gene 24598), sequence (P29476 whole entry, looked up): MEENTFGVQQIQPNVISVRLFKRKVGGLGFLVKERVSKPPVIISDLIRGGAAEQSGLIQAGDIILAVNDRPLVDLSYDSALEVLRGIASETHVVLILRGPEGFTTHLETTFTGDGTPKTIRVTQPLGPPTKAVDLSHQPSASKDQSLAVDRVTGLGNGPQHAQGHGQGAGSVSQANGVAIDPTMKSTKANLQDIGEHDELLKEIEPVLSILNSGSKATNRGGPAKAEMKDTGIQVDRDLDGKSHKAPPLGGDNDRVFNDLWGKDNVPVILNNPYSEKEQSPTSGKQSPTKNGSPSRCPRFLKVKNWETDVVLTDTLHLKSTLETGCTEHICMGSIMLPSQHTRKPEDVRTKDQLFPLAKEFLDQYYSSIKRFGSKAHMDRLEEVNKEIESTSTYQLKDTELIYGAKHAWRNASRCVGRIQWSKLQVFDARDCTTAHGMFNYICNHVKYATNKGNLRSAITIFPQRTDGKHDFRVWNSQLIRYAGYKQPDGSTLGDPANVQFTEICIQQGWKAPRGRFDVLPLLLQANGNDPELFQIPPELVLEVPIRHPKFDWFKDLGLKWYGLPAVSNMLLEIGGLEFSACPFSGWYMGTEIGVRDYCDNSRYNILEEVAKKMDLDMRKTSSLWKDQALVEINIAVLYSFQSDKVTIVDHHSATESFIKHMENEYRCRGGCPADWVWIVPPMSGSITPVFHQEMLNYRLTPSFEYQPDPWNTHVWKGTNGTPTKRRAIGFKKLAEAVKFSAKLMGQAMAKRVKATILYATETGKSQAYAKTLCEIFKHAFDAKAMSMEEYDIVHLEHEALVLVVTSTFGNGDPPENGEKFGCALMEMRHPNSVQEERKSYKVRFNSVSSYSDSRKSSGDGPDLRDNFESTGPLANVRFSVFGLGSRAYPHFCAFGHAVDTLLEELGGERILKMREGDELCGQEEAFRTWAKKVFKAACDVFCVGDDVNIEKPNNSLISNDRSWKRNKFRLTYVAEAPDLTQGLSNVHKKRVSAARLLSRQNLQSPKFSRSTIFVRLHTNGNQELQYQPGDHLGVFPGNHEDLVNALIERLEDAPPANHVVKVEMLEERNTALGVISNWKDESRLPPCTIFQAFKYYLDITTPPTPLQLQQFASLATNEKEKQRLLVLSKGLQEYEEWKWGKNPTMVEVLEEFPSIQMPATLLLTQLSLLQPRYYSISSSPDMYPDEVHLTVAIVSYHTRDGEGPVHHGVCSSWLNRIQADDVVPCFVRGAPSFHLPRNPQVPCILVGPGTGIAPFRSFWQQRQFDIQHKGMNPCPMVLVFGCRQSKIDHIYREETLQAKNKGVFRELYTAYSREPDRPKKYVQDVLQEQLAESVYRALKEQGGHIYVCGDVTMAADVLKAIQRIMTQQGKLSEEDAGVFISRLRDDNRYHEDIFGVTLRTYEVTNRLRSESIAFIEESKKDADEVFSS
bovine Dopamine Receptor (DR), Non-selective Binding, DRD1 (gene 281125), sequence (Q95136 whole entry, looked up): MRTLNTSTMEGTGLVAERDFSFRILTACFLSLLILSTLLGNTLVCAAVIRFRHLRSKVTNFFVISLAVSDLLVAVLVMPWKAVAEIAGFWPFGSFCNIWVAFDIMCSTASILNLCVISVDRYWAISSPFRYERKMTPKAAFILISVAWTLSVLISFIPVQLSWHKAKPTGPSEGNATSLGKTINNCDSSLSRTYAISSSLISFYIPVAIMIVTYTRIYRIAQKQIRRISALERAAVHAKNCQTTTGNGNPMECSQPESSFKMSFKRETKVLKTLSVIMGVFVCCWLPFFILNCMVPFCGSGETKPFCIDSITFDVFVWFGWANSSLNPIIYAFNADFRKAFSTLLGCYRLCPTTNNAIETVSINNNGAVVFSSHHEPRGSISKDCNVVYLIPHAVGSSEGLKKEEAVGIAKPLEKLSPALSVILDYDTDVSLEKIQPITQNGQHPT

The first experiment concerns the target rat Constitutive Nitric Oxide Synthase (CNOS), Nos1 (gene 24598) (UniProt P29476). In words: NVS_ENZ_rCNOS: NovaScreen (NVS) Enzymatic Assay for rat Constitutive Nitric Oxide Synthase (CNOS) (AID 2283236). Put shortly:
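Enzyme activity in rat brain membrane preparation, read 1 h after dosing by filter-based radiometric scintillation counting. Primary screen in duplicate at 25 uM; actives (e.g., ≥30% inhibition) then run in concentration-response up to 50 uM.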
On to `CC/C(=C\C(=N/O)C(N)=O)C(C)[N+](=O)[O-]` (stereo unspecified), for which the result was inactive.
A word on the AC50: it is the concentration giving half of the maximal activity seen. For `COc1cccc(-c2ccc(/C=C\CN3CCCCCC3)cc2Cl)c1`, the AC50 was 29.9 µM (active).
Consider `CN(C)c1ccc(N=NS(=O)(=O)O)cc1`, for which the call was inactive.
On the same count and under the same terms, in the case of `CC(C)=CCCC(C)=CC=O` it was “inactive”.
As for `CC1(C)C(=O)N(Br)C(=O)N1Br`, the AC50 was 12.2 µM (active).
Consider `CC1=CC(=O)CC(C)(C)C1`, for which the call was inactive.
Consider `O=c1[nH]c2ccc(S(=O)CCN3CCC(Cc4ccc(F)cc4)CC3)cc2o1` (stereo unspecified), for which the molecule was classed as inactive.
As to `CC(C)=CCCC(C)CCO` (stereo unspecified), the molecule was called inactive.

The target of the next experiment is sheep Cyclooxygenase-1 (Cox1), PTGS1 (gene 443551) (UniProt P05979). In words: NVS_ENZ_oCOX1: NovaScreen (NVS) Enzymatic Assay for sheep Cyclooxygenase-1 (Cox1) (AID 2283239).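 Note: actives reduce cyclooxygenase activity so potencies are for inhibitors.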 Put shortly:
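Absorbance read-out of cyclooxygenase activity in a cell-free preparation from sheep seminal vesicles, taken 0.66 hour after dosing. Initial testing was in duplicate at 25 uM, and confirmatory testing was run in concentration series.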
For `O=C1OC(=O)C2C3C=CC(C3)C12` (stereo unspecified), the result was inactive.
For `CCCCCCc1ccc(O)cc1O`, the half-maximal activity concentration (AC50) was 5.25 µM (active).
The same measure, in the same setting: for `CC[C@H](C)C(=O)O[C@H]1C[C@@H](C)C=C2C=C[C@H](C)[C@H](CC[C@@H]3C[C@@H](O)CC(=O)O3)[C@H]21` the value was 34.3 µM (active).
Consider `COCCOCCOCCOC`, for which the result was inactive.
On to `C[C@](N)(Cc1ccc(O)c(O)c1)C(=O)O`, for which the concentration at half-maximal activity (AC50) was 2.33 µM (active).
For the molecule `CC(C)c1cccc(C(C)C)c1N1C(=O)c2ccc(O)cc2C1=O`, the AC50 is 2.48 µM (active).
On to `CCOC(=O)c1ccc(C2CCC(NC[C@H](O)COc3ccc(O)c(NS(C)(=O)=O)c3)CC2)cc1` (stereo partly specified), for which the AC50 was 15.2 µM (active).
`Oc1ccc2c(c1)-c1ccccc1C2`: the molecule was classed as inactive.
As for `Cc1ccc(C)c(O)c1`, the result was inactive.
As for `CC(C)=CCC/C(C)=C\CO`, the AC50 is 25 µM (active).
`CCc1cc(SCc2sc(-c3ccc(C(F)(F)F)cc3)nc2CN2CCN(c3ccc(OC)cc3)CC2)ccc1OCC(=O)O`: the outcome was inactive.
For `O=C(OC[C@H]1O[C@@H](OC(=O)c2cc(O)c(O)c(OC(=O)c3cc(O)c(O)c(O)c3)c2)[C@H](OC(=O)c2cc(O)c(O)c(OC(=O)c3cc(O)c(O)c(O)c3)c2)[C@@H](OC(=O)c2cc(O)c(O)c(OC(=O)c3cc(O)c(O)c(O)c3)c2)[C@@H]1OC(=O)c1cc(O)c(O)c(OC(=O)c2cc(O)c(O)c(O)c2)c1)c1cc(O)c(O)c(OC(=O)c2cc(O)c(O)c(O)c2)c1`, the AC50 is 4.31 µM (active).
As for `Nc1nc2ncc(CNc3ccc(C(=O)N[C@@H](CCC(=O)O)C(=O)O)cc3)nc2c(=O)[nH]1`, the AC50 is 11 µM (active).
Regarding `CC(C)=CCCC(C)CCO` (stereo unspecified), the AC50 was 21.6 µM (active).

A further experiment concerns the target bovine Dopamine Receptor (DR), Non-selective Binding, DRD1 (gene 281125) (UniProt Q95136). In words: NVS_GPCR_bDR_NonSelective: NovaScreen (NVS) G Protein-Coupled Receptor Assay for bovine Dopamine Receptor (DR), Non-selective Binding (AID 2283241). The essentials:
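Bovine striatal membranes; radioligand displacement read by filtration and scintillation counting 1 h after dosing, loss of signal vs DMSO. Screened in duplicate at 25 uM, then concentration-response for hits.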
In the case of `COc1cccc(-c2ccc(/C=C\CN3CCCCCC3)cc2Cl)c1`, the AC50 is 36.4 µM (active).
For the molecule `CCOC(=O)c1ccc(C2CCC(NC[C@H](O)COc3ccc(O)c(NS(C)(=O)=O)c3)CC2)cc1` (stereo partly specified), the AC50 is 1.24 µM (active).
For `O=c1[nH]c2ccc(S(=O)CCN3CCC(Cc4ccc(F)cc4)CC3)cc2o1` (stereo unspecified), the AC50 is 6.78 µM (active).

For another experiment, the system named is guinea pig Leukotriene B4 Receptor (LTB4), gene 100379538. In words: NVS_GPCR_gLTB4: NovaScreen (NVS) G Protein-Coupled Receptor Assay for guinea pig Leukotriene B4 Receptor (LTB4) (AID 2283247). The essentials: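 Radioligand displacement on guinea pig spleen membranes, filter-based scintillation counting 2 h after dosing. Primary duplicate single point at 25 uM; hits over threshold (e.g. 30% inhibition) run in concentration-response up to 50 uM, DMSO baseline.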
For the molecule `O=C(NS(=O)(=O)/C=C/c1ccccc1)c1ccc(F)cc1Cl`, the AC50 was 12.4 µM (active).
`O=C(OC[C@H]1O[C@@H](OC(=O)c2cc(O)c(O)c(OC(=O)c3cc(O)c(O)c(O)c3)c2)[C@H](OC(=O)c2cc(O)c(O)c(OC(=O)c3cc(O)c(O)c(O)c3)c2)[C@@H](OC(=O)c2cc(O)c(O)c(OC(=O)c3cc(O)c(O)c(O)c3)c2)[C@@H]1OC(=O)c1cc(O)c(O)c(OC(=O)c2cc(O)c(O)c(O)c2)c1)c1cc(O)c(O)c(OC(=O)c2cc(O)c(O)c(O)c2)c1`: the result was inactive.
As to `COc1ccc(/C=C/S(=O)(=O)NC(=O)c2ccc(C)cc2Cl)cc1`, the result was inactive.

The next experiment deals with human Serotonin, 5-Hydroxytryptamine Receptor 2A (5HT2A), HTR2A (gene 3356) (UniProt P28223). In words: NVS_GPCR_h5HT2A: NovaScreen (NVS) G Protein-Coupled Receptor Assay for human Serotonin, 5-Hydroxytryptamine Receptor 2A (5HT2A) (AID 2283249). Put shortly: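 Human cortex membranes, cell-free radioligand binding; filter-based scintillation read 1.5 h after dosing. Duplicate screen at 25 uM first; displacement of specific binding (loss of signal) versus DMSO.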
human Serotonin, 5-Hydroxytryptamine Receptor 2A (5HT2A), HTR2A (gene 3356), sequence (P28223 whole entry, looked up): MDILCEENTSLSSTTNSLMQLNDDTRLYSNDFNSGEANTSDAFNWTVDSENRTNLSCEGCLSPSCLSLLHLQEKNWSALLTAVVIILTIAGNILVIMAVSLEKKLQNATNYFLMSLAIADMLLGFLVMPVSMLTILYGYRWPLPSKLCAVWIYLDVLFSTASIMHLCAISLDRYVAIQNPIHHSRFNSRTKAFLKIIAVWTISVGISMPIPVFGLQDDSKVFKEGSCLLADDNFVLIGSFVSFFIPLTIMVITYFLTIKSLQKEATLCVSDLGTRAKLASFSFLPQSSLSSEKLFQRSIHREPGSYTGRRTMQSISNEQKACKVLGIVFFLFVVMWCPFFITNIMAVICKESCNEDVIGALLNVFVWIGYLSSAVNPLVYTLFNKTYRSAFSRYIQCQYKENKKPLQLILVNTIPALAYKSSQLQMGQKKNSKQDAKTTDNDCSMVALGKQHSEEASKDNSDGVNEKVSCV
Regarding `CC/C(=C\C(=N/O)C(N)=O)C(C)[N+](=O)[O-]` (stereo unspecified), the molecule was called inactive.
Turning to `COc1cccc(-c2ccc(/C=C\CN3CCCCCC3)cc2Cl)c1`, the AC50 was 15.8 µM (active).
In the case of `CCOC(=O)c1ccc(C2CCC(NC[C@H](O)COc3ccc(O)c(NS(C)(=O)=O)c3)CC2)cc1` (stereo partly specified), the AC50 was 23.4 µM (active).
Regarding `CCc1cc(SCc2sc(-c3ccc(C(F)(F)F)cc3)nc2CN2CCN(c3ccc(OC)cc3)CC2)ccc1OCC(=O)O`, the call was inactive.
As to `CC1(C)C(=O)N(Br)C(=O)N1Br`, the AC50 is 25 µM (active).
As to `O=c1[nH]c2ccc(S(=O)CCN3CCC(Cc4ccc(F)cc4)CC3)cc2o1` (stereo unspecified), the AC50 is 2.59 µM (active).

The target in a further experiment is human Serotonin, 5-Hydroxytryptamine Receptor 5A (5HT5A), HTR5A (gene 3361) (UniProt P47898). In words: NVS_GPCR_h5HT5A: NovaScreen (NVS) G Protein-Coupled Receptor Assay for human Serotonin, 5-Hydroxytryptamine Receptor 5A (5HT5A) (AID 2283251). The essentials: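 Cell-free radioligand displacement binding on HEK293-derived membrane protein, 1 h incubation, filter-based scintillation counting. Primary screen in duplicate at 25 uM, actives followed in concentration series; loss of signal fitted versus DMSO.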
human Serotonin, 5-Hydroxytryptamine Receptor 5A (5HT5A), HTR5A (gene 3361), sequence (P47898 whole entry, looked up): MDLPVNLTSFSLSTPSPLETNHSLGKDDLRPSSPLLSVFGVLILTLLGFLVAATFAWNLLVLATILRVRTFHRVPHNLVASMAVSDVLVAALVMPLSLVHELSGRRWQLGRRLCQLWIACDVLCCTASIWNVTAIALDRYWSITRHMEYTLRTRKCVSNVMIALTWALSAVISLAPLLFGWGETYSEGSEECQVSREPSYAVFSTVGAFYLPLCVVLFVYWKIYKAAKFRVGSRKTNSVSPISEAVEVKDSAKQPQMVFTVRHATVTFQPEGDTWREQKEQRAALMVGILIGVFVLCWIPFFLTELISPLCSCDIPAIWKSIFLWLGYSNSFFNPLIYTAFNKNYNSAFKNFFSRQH
Regarding `CCCCCCc1ccc(O)cc1O`, the result was inactive.
In the case of `COc1cccc(-c2ccc(/C=C\CN3CCCCCC3)cc2Cl)c1`, the AC50 is 22.6 µM (active).
On to `CCc1cc(SCc2sc(-c3ccc(C(F)(F)F)cc3)nc2CN2CCN(c3ccc(OC)cc3)CC2)ccc1OCC(=O)O`, for which the AC50 is 2.36 µM (active).

In another experiment the target is human Serotonin, 5-Hydroxytryptamine Receptor 7 (5HT7), HTR7 (gene 3363) (UniProt P34969). In words: NVS_GPCR_h5HT7: NovaScreen (NVS) G Protein-Coupled Receptor Assay for human Serotonin, 5-Hydroxytryptamine Receptor 7 (5HT7) (AID 2283255).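 Note: hits reduce specific radioligand binding relative to DMSO.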 The essentials: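 Radioligand displacement on membranes from CHO cells expressing human 5HT7, 1 h incubation, filter-based scintillation counting. Primary screen used a single 25 uM concentration in duplicate; actives were followed up in concentration series.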
human Serotonin, 5-Hydroxytryptamine Receptor 7 (5HT7), HTR7 (gene 3363), sequence (P34969 whole entry, looked up): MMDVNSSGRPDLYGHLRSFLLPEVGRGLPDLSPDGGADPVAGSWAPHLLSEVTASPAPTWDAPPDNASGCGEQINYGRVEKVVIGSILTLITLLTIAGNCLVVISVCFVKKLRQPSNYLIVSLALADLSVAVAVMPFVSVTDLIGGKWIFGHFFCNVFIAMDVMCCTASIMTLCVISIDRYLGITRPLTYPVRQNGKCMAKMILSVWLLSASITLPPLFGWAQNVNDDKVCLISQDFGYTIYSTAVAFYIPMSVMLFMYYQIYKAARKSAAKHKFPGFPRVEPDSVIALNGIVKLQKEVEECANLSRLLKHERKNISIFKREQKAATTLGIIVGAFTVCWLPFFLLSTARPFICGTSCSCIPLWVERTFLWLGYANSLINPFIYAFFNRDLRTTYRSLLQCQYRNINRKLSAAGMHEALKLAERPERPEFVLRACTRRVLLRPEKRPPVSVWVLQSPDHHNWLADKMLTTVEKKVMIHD
For `CCCCCCc1ccc(O)cc1O`, the concentration at half-maximal activity (AC50) was 25 µM (active).
Take `COc1cccc(-c2ccc(/C=C\CN3CCCCCC3)cc2Cl)c1`: the AC50 is 17.5 µM (active).
With `CCOC(=O)c1ccc(C2CCC(NC[C@H](O)COc3ccc(O)c(NS(C)(=O)=O)c3)CC2)cc1` (stereo partly specified), the AC50 is 6.12 µM (active).
Regarding `Oc1ccc2c(c1)-c1ccccc1C2`, the result was inactive.
Take `CCc1cc(SCc2sc(-c3ccc(C(F)(F)F)cc3)nc2CN2CCN(c3ccc(OC)cc3)CC2)ccc1OCC(=O)O`: the AC50 was 4.32 µM (active).
Turning to `O=c1[nH]c2ccc(S(=O)CCN3CCC(Cc4ccc(F)cc4)CC3)cc2o1` (stereo unspecified), the AC50 is 0.534 µM (active).

Another experiment has as its target human Adrenergic, Alpha 2A Receptor (Adra2A), ADRA2A (gene 150) (UniProt P08913). In words: NVS_GPCR_hAdra2A: NovaScreen (NVS) G Protein-Coupled Receptor Assay for human Adrenergic, Alpha 2A Receptor (Adra2A) (AID 2283257). The essentials:
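Radioligand filter-binding was run on HT29-derived membranes, cell-free, read by scintillation counting 1 h after dosing. Primary screening was in duplicate at 25 uM, with concentration series in follow-up. Loss of signal versus DMSO indicates displacement.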
Regarding `COc1cccc(-c2ccc(/C=C\CN3CCCCCC3)cc2Cl)c1`, the AC50 is 8.54 µM (active).
Turning to `CCOC(=O)c1ccc(C2CCC(NC[C@H](O)COc3ccc(O)c(NS(C)(=O)=O)c3)CC2)cc1` (stereo partly specified), the AC50 is 31.1 µM (active).
As for `O=c1[nH]c2ccc(S(=O)CCN3CCC(Cc4ccc(F)cc4)CC3)cc2o1` (stereo unspecified), the concentration at half-maximal activity (AC50) is 0.837 µM (active).

These data come from PubChem BioAssay (EPA / NIEHS).
